The supplement of paper PMC9262897, “Low-cost anti-mycobacterial drug discovery using engineered E. coli” (Nature Communications, 2022)
Structures can show the parent of a compound that is named as a salt. ± gives the standard deviation of the averaged measurements.

Test system: E. coli TESEC Mtb Alr
Test: growth (OD600 after 10 h); higher = more growth (less inhibition)
Settings: arabinose 10000000 nM; compound 0.1 mM; raw OD600 reference: median of DMSO wells 0.146, cell-free background 0.041
Description: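 TESEC Mtb Alr E. coli, or the Alr+ wild-type control, in 384-well plates with Prestwick library compounds at 0.1 mM and 1% DMSO, across arabinose induction levels of 1E3 to 1E7 nM. Growth is read as OD600 after 10 h at 37 °C in triplicate biological replicates.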

SMILES | growth
COc1ncnc(NS(=O)(=O)c2ccc(N)cc2)c1OC [Sulfadoxine] | 0.14 ± 0.0077
c1ccc(C2CN3CCSC3=N2)cc1 (stereo not given) [Tetramisole hydrochloride] | 0.16 ± 0.0039
CCCC1O[C@@H]2C[C@H]3[C@@H]4CCC5=CC(=O)C=C[C@]5(C)[C@H]4[C@@H](O)C[C@]3(C)[C@]2(C(=O)CO)O1 (stereo not given in full) [Budesonide] | 0.141 ± 0.0021
COc1cc2ncnc(Nc3ccc(F)c(Cl)c3)c2cc1OCCCN1CCOCC1 [Gefitinib] | 0.162 ± 0.0061
C[C@H]1C[C@@H]2[C@H]([C@@H](O)C[C@@]3(C)[C@H]2CC[C@]3(O)C(=O)CO)[C@@]2(C)C=CC(=O)C=C12 [Methylprednisolone, 6-alpha] | 0.134 ± 0.0027
C[C@@H](O)[C@H]1C(=O)N2C(C(=O)O)=C(SCCNC=N)C[C@H]12 [Imipenem] | 0.136 ± 0.0047
CC(=O)Oc1ccccc1C(=O)Nc1ncc([N+](=O)[O-])s1 [Nitazoxanide] | 0.0448 ± 0.0011
CC[C@H](C)[C@H](N)C1=N[C@H](C(=O)N[C@@H](CC(C)C)C(=O)N[C@H](CCC(=O)O)C(=O)N[C@H](C(=O)N[C@H]2CCCCNC(=O)[C@H](CC(N)=O)NC(=O)[C@@H](CC(=O)O)NC(=O)[C@H](Cc3cnc[nH]3)NC(=O)[C@@H](Cc3ccccc3)NC(=O)[C@H]([C@@H](C)CC)NC(=O)[C@@H](CCCN)NC2=O)[C@@H](C)CC)CS1 [Bacitracin] | 0.214 ± 0.013
c1ccc([C@H]2CN3CCSC3=N2)cc1 [Levamisole hydrochloride] | 0.142 ± 0.0042
CN(Cc1cnc2nc(N)nc(N)c2n1)c1ccc(C(=O)N[C@@H](CCC(=O)O)C(=O)O)cc1 (racemic) [Amethopterin (R,S)] | 0.144 ± 0.0042
